HCMV antiviral = human cytomegalovirus inhibition; AID 1259415; activity change, negative = inhibition, % at 57.5 µM; 410,000 tested, 4.5% active; HFF cells, HCMV-luciferase reporter, 72 h; hits give low values; in the data active means activity change below about -60%; inconclusive means no clear call, values can overlap the other calls; inactive means above about -39%
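Luciferase read-out from HCMV-luciferase-infected HFFs (MOI 1 PFU/cell) 72 h post infection at 37C; compounds added after 16 h cell attachment; activity normalized between buffer-only basal and Salinomycin (10uM) inhibitor controls.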
LASV entry inh = blocks Lassa virus binding to or entry into cells; AID 540256; 300,000 tested, 1.2% active; Lassa virus pseudotype entry inhibition, cell reporter; Potency, µM (doses to about 37.9 µM), hits mostly inhibitors; calls by dose curve; tested in HEK293 cells; further: nearly all actives have a fitted effect of over 50% in size
Marburg entry inh = blocks Marburg virus binding to or entry into cells. Potency, µM (doses to about 37.8 µM), usual class: inhibitors. 300,000 tested, 1.8% active. Marburg virus pseudotyped entry inhibition, cell reporter. AID 540276; calls by dose curve; tested in HEK293 cells
FMDV inh = foot and mouth disease virus antiviral activity; Potency, µM (top dose mostly 57.9 µM), hits mostly inhibitors; 410,000 tested, 1.2% active; FMDV antiviral cell-based qHTS; calls by dose curve; tested in HEK293T cells; further: read-out not given here; nearly all actives have a fitted effect of over 45% in size
Each line names hits and unclear results; the compound was inactive in the other large screens; ! = repeats disagree. The list is not random: actives were taken first. Their share in the collection is about 6.2%.

CCN1CCN(Cc2ccc(NC(=O)c3cc(NC(=O)c4cc5cccc(OC)c5o4)cc(OC)c3)cc2C(F)(F)F)CC1	HCMV antiviral -101.7!, FMDV inh 39.8µM! (no result: LASV entry inh, Marburg entry inh)
O=S1(=O)CCSC[C@@H](CN2CCOCC2)N1	none (no result: LASV entry inh, Marburg entry inh, FMDV inh)
Cc1ccnc(NC(=O)CCC(=O)c2cccs2)c1	LASV entry inh inconclusive, Marburg entry inh inconclusive, FMDV inh 14µM
NC(CSCc1cccc(Br)c1)C(=O)O (stereo not drawn)	HCMV antiviral -65 (no result: LASV entry inh, Marburg entry inh)
CCN(CC)CCOC(=O)c1ccc(NC(=O)c2cccc(C)c2[N+](=O)[O-])cc1	none
Cc1ccccc1C(=O)N1CCN(c2ncnc3c2cnn3-c2ccccc2)CC1	HCMV antiviral inconclusive, Marburg entry inh inconclusive, FMDV inh 20µM
C=CC[n+]1c(-c2ccc(Cl)cc2Cl)csc1Nc1c(C)n(C)n(-c2ccccc2)c1=O	HCMV antiviral -87, LASV entry inh inconclusive, Marburg entry inh inconclusive, FMDV inh inconclusive
CCC(C)(C)n1nnnc1C(c1cc2cc3c(cc2[nH]c1=O)OCO3)N1CCCCC1 (stereo not drawn)	none
CC(C)c1cc(C(C)C)c(S(=O)(=O)N2CCNCC2)c(C(C)C)c1	LASV entry inh inconclusive, Marburg entry inh 10µM
COC(=O)C1=C(C(=O)OC)[C@@H]2N(Cc3ccccc3)c3ccccc3[C@@]23C[C@@H](C(=O)OC)N(C(=O)c2cccs2)C3=N1	LASV entry inh inconclusive, Marburg entry inh inconclusive, FMDV inh inconclusive
COc1ccc(-c2c(-c3ccc(OC)c(F)c3)c3ccccc3n2C)cc1	none (no result: LASV entry inh, Marburg entry inh)
COc1ccccc1NC(=O)c1sc2ncn(Cc3cccc(C)c3)c(=O)c2c1C	HCMV antiviral -101.6, Marburg entry inh inconclusive (no result: FMDV inh)
Cc1sc2ncn(CC(=O)NCCCC(=O)Nc3ccc(C(C)C)cc3)c(=O)c2c1C	HCMV antiviral -76, LASV entry inh inconclusive, Marburg entry inh inconclusive
O=C(Nc1ccccc1)c1ccc(CN2CCc3ccccc3C2)cc1	HCMV antiviral -67.1, Marburg entry inh inconclusive
NS(=O)(=O)c1ccc(NC(=S)NCc2ccccc2Cl)cc1	none
O=C(c1ccc(COc2ccc(F)cc2)o1)n1cccn1	HCMV antiviral -103.8
COCCCNC(=O)c1c(NC(=O)c2ccccc2Cl)n(Cc2ccccc2)c2nc3ccccc3nc12	none
Cc1cc(C)nc(Sc2nc(Cl)nc(N(c3ccccc3)c3ccccc3)n2)n1	Marburg entry inh inconclusive, FMDV inh 35µM
CCOC(=O)C1=C(CN2CCN(c3ccc(OC)cc3)CC2)NC(=O)NC1c1ccc(OC)cc1 (stereo not drawn)	none (no result: Marburg entry inh)
CCc1c(C)nc2c(-c3ccccc3)c(C)[nH]n2c1=O	Marburg entry inh inconclusive, FMDV inh inconclusive
NC(N)=NOCCC(N)C(=O)O (stereo not drawn)	none (no result: HCMV antiviral)
COc1ccc(OC)c2nc3c(C(=O)NCCN(C)C)cccc3nc12	HCMV antiviral -96, LASV entry inh inconclusive, Marburg entry inh inconclusive
C[C@H]1CCC[C@]2(C)C[C@H]3OC(=O)C(CN4CCCCCC4)[C@H]3C=C12 (stereo partly drawn)	HCMV antiviral inconclusive, FMDV inh 22µM (no result: LASV entry inh, Marburg entry inh)
Cc1oc(-c2cccc(Cl)c2)nc1CN1CCC(C(=O)NCCCN2CCN(c3ccccc3F)CC2)CC1	FMDV inh inconclusive
NS(=O)(=O)c1ccc(N/C=C\C(=O)c2ccc3ccccc3c2)cc1	Marburg entry inh inconclusive
CN(C(=O)CNc1ccccc1Cl)C1CCS(=O)(=O)C1 (stereo not drawn)	none (no result: LASV entry inh, Marburg entry inh)
Cc1ccc(NC(=O)CSc2nnc(-c3ccc(S(=O)(=O)N4CCOCC4)cc3)n2C)cc1	none
COc1ccc(-n2c(SCC(=O)NCC3CCCO3)nc3ccccc3c2=O)cc1Cl (stereo not drawn)	HCMV antiviral -67 (no result: LASV entry inh, Marburg entry inh)
O=C(Nc1nc2cc3c(cc2s1)OCCO3)C1CCCCC1	LASV entry inh 10µM, Marburg entry inh inconclusive, FMDV inh inconclusive
COc1ccc2nc(N(CCN(C)C)C(=O)/C=C/c3cccs3)sc2c1	HCMV antiviral -70, FMDV inh inconclusive (no result: LASV entry inh, Marburg entry inh)
CCOC(=O)c1sc(NC(=O)CSc2nnc(-c3ccc(OC)cc3)n2CCOC)nc1C	none
CC(C)c1ccccc1NC(=O)c1cccnc1	none
CCN(CC)CCOC(=O)c1ccc(NC(=O)CCNC(=O)Cn2ccc3ccccc3c2=O)cc1	none
C=CCCC[C@@H]1OC(=O)CNC(=O)C([C@@H](C)CC)NC(=O)[C@@H]2CCCN2C(=O)C([C@@H](C)CC)OC(=O)[C@H](Cc2ccccc2)N(C)C(=O)[C@H](C(C)C)NC(=O)C1(C)C (stereo partly drawn)	HCMV antiviral -73 (no result: LASV entry inh, Marburg entry inh)
C=CCN1C(=O)/C(=C/c2ccc(OC(C)=O)c(OCC)c2[N+](=O)[O-])SC1=S	HCMV antiviral -99, LASV entry inh inconclusive, Marburg entry inh inconclusive, FMDV inh inconclusive
CC(C)(C)c1ccc(-n2ncc3c2CCCC3NC(=O)C2(C(N)=O)CC2)cc1 (stereo not drawn)	HCMV antiviral -96, FMDV inh inconclusive (no result: LASV entry inh, Marburg entry inh)
Cc1c([N+](=O)[O-])cc(S(=O)(=O)Nc2ccncc2)cc1[N+](=O)[O-]	none (no result: LASV entry inh, Marburg entry inh)
COc1ccc(NC(=O)OC[C@@H]2CSCCS(=O)(=O)N2)cc1	LASV entry inh inconclusive (no result: Marburg entry inh, FMDV inh)
CCc1cc2c(=O)[nH]c(N3CCCC3)nc2s1	LASV entry inh inconclusive
CCCCN(CC)CCNC(=O)c1cn(C)c(=O)c2c1c1ccccc1n2C	HCMV antiviral -62.2!, LASV entry inh inconclusive
C=CCNc1nc(-c2cc3ccccc3o2)cs1	LASV entry inh 7.9µM, Marburg entry inh inconclusive
Cc1ccc(-n2c([O-])nc(-[n+]3ccccc3)c2C=O)cc1	HCMV antiviral -72 (no result: FMDV inh)
Cc1ccc(NC(=S)N(CCCN2CCOCC2)Cc2ccco2)cc1	none
Cc1ccc(O)c(C(=O)c2cnn(C(=O)COc3ccc(Cl)cc3)c2)c1	HCMV antiviral -61
Cc1c(C(=O)Nc2cccc([N+](=O)[O-])c2)csc1-c1ccccc1	HCMV antiviral -75, LASV entry inh inconclusive, Marburg entry inh inconclusive
O=[N+]([O-])c1cc(F)c(N2CCCCC2)cc1N1CCOCC1	none
O=C(NCc1ccccc1Cl)C1CCC(=O)N(C2CCCC2)C1 (stereo not drawn)	none
O=C(c1cc(COc2ccc(F)cc2F)on1)N1CCCC(c2ccccc2)C1 (stereo not drawn)	HCMV antiviral -62.5, LASV entry inh 7.08µM, Marburg entry inh inconclusive
CCC1CCc2c(sc3nc(SCC(=O)NCc4ccco4)n(-c4ccccc4)c(=O)c23)C1 (stereo not drawn)	HCMV antiviral -74.8, Marburg entry inh inconclusive
OCC1(Cc2cccc(Cl)c2)CCCN(Cc2ccc3cc(F)ccc3n2)C1 (stereo not drawn)	Marburg entry inh inconclusive
COc1cc2cc(CN(CCO)S(=O)(=O)c3ccccc3)c(=O)[nH]c2cc1OC	none
COc1ccc(CN2C(=O)C(CC(=O)NC3CCCC3)CC(C(=O)N(C(C)C)C(C)C)=C2C)cc1 (stereo not drawn)	none (no result: LASV entry inh, Marburg entry inh)
Cc1ccc(N2C(=O)c3ccccc3NC2(C(=O)O)c2ccccc2)cc1Cl (stereo not drawn)	HCMV antiviral -98.4 (no result: LASV entry inh, Marburg entry inh)
